# Screens (PubChem BioAssay)
# Compounds with a hit are over-represented: about 11% of the library has one in this group of screens.
# Pf growth 96h: Primary qHTS for delayed death inhibitors of the malarial parasite plastid, 96 hour incubation; P. falciparum luciferase reporter growth, 96 h; Potency, µM (top dose mostly 28.7 µM), usual class: inhibitors; 320,000 tested, 6.9% active; AID 504834, 2011
#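 Parasite growth measured via integrated firefly luciferase reporter in P. falciparum. Infected erythrocytes at 2% hematocrit, 0.05% parasitemia final were treated 96 hours at 37 C under 5% CO2, and luminescence was read.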
# Sm TGR inh: qHTS Assay for the Inhibitors of Schistosoma Mansoni Peroxiredoxins | Schistosoma mansoni thioredoxin glutathione reductase (TGR), Q962Y6 | purified TGR, DTNB reduction, TNB absorbance 405 nm | Potency, µM (top dose mostly 114 µM), hits mostly inhibitors | 360,000 tested, 3% active; also: nearly all actives have a fitted effect of over 60% in size
#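 First, TGR (20 nM dispensed) and NADPH were mixed with compound. Second, a 15 min room-temperature incubation followed. Third, further NADPH and then DTNB were added to start the reaction. Finally, TNB absorbance was monitored kinetically.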
# AMA1 RON2 block: qHTS for Inhibitors of AMA1-RON; Towards Development of Antimalarial Drug Lead: Primary Screen | Plasmodium falciparum AMA1 (3D7) - RON2 peptide interaction | AlphaScreen AMA1-biotinylated RON2 peptide binding | Potency, µM (doses to about 58.2 µM), usual class: inhibitors | 360,000 tested, 0.2% active | AID 720542, 2013; also: nearly all actives have a fitted effect of over 45% in size
#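 AMA1 (3D7) with his tag at 25 nM final met compounds first, then biotinylated RON2 peptide at 25 nM; detection used donor plus acceptor beads, 10 µg/mL apiece, read by AlphaScreen after 30 min at room temperature.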
# NS1 function inh: qHTS Assay for Inhibitors of Influenza NS1 Protein Function. Potency, µM (doses to about 46.1 µM). 270,000 tested, 0.4% active. AID 2326, 2010; calls by dose curve; also: actives are rising curves; nearly all actives have a fitted effect of over 50% in size
#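 OD600 was taken as the measure of yeast growth restored by compound in an NS1-expressing S. cerevisiae strain. Cells had been washed out of glucose medium and diluted 1:100 into galactose -URA medium, pH 6.0.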
# Pf growth 48h: Primary qHTS for delayed death inhibitors of the malarial parasite plastid, 48 hour incubation; P. falciparum luciferase growth in erythrocytes, 48 h; Potency, µM (highest dose often 28.7 µM), hits mostly inhibitors; 310,000 tested, 5.9% active
#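 Erythrocytes infected with P. falciparum carrying an integrated firefly luciferase reporter (2% hematocrit, 0.1% parasitemia final) were exposed to compounds in RPMI 1640 with 0.5% Albumax at 37 C, 5% CO2. Growth inhibition was scored as reduced luminescence.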
# A number is an active result; - = inactive; ? = inconclusive; . = no result shown; [ ] = dose if it differs, or a comment. Unless noted, calls follow the shape of the dose curve; as a rule, active = well fitted curve in the direction sought with a large enough effect; inconclusive = small, poorly fitted or top-dose-only effect, or another doubt; inactive = no such curve, though single readings can be large; an effect the other way counts as inactive or inconclusive.
SMILES,Pf growth 96h,Sm TGR inh,AMA1 RON2 block,NS1 function inh,Pf growth 48h
CCOC(=O)C(=COC(=O)c1ccccc1)NC(=O)Cc1ccccc1,.,.,-,.,.
CCOC(=O)c1sc(=S)n(Cc2ccccc2)c1C,-,-,-,-,-
CCOc1ccccc1NC(=O)c1cnccn1,12µM,-,-,-,?
COc1ccc(OC)c(CNC(=O)CCSCc2ccc(F)cc2Cl)c1,-,-,-,-,-
COC(=O)[C@@]1(Cc2ccc(OC)cc2)[C@@H]2C(=CC(=O)[C@H]2CC(=O)C(=O)N(C)C)CN1C(=O)c1ccccc1,9.3µM,?,-,-,15µM
CCS(=O)(=O)N1CCC(C(=O)Nc2cc(C)ccc2O)CC1,12µM,-,-,-,-
COc1ccc(S(=O)(=O)Nc2cc(C(=O)NCCC(C)C)ccc2N2CCOCC2)cc1,?,-,-,-,8.3µM
Cc1cc(C(F)(F)F)n(-c2nc(C(=O)NN)cs2)n1,7.38µM,-,-,.,-
C[C@@H]1C(NC(=O)c2ccccc2)CC2CC1C2(C)C (stereo partly specified),7.38µM,-,-,-,-
Cc1ccnc(NC(=S)NC(=O)/C=C/c2ccco2)c1,-,25µM,-,-,-
COc1ccc(CCNc2ncnc3c2nnn3C)cc1,.,-,.,.,.
CC(C)c1ncc(S(=O)(=O)c2ccc(C(F)(F)F)cn2)c(N)n1,-,-,-,-,-
CCOc1ccc(-c2[nH]ncc2-c2ccc(OC)c(OC)c2)c(O)c1,-,-,-,?,?
Cc1nnc(NC(=O)CSc2nccn2-c2ccc(F)cc2)s1,?,-,-,.,?
CC(C)COC(=O)NCC12C=CC(O1)C1C(=O)N(c3ccc(Cl)cc3)C(=O)C12 (stereo unspecified),-,1.6µM,-,-,-
CCCCn1c(SCC(=O)NCc2ccco2)nnc1-c1ccco1,.,44.7µM,-,-,-
COC(=O)CN1C(=O)[C@H]2[C@@H](/C=C/c3ccccc3)N3C(=O)CN(Cc4ccccc4)C(=O)[C@@]3(C)[C@H]2C1=O,-,-,-,-,-
C1CCN(c2c3c(nc4nnnn24)CCCC3)CC1,10.4µM,-,-,-,-
COc1cc(/C=N/Nc2nc(Nc3ccc(C)cc3)nc(-n3nc(C)cc3C)n2)cc(OC)c1OC,1.9µM,-,-,-,.
CCCN1CCN(CCCNC(=S)Nc2ccc3nc(N4CCN(CC)CC4)cc(C)c3c2)CC1,-,-,-,-,?
COc1ccc(/C=N\NC(=O)c2cc(O)c(O)c(O)c2)cc1COc1ccc(C(=O)OCC(C)C)cc1,?,-,-,-,2.9µM
NC(=O)CSc1oc(-c2ccco2)nc1S(=O)(=O)c1ccc(Br)cc1,-,18µM,-,-,-
COc1ccc(C2=NOC(Cn3nc(C(=O)NCc4ccccc4OC)cc3-c3ccccc3)C2)cc1 (stereo unspecified),?,-,-,.,13.1µM
N#Cc1ccc(OCC(O)CN2CCN(C(c3ccccc3)c3ccccc3)CC2)cc1 (stereo unspecified),11.7µM,-,-,-,?
Cc1ccc(-n2c(=O)c3c(cnn3C)n(Cc3ccccc3F)c2=O)cc1,.,-,.,.,.
SMILES,Pf growth 96h,Sm TGR inh,AMA1 RON2 block,NS1 function inh,Pf growth 48h
CCN(CC)CCCNC(=O)CSc1nc(-c2cccs2)cc(C(F)(F)F)n1,?,-,-,-,-
O=C(CSc1ncc2c(n1)-c1ccccc1N(Cc1ccc(F)cc1)S2(=O)=O)c1ccc(Br)cc1,.,-,.,.,.
C/C1=C\[C@@H](C)C/C=C/[C@H]2[C@@H]3O[C@]3(C)[C@@H](C)[C@H]3[C@H](Cc4c[nH]c5ccccc45)NC(=O)[C@]32C(=O)/C=C/C(=O)[C@@H]1O,-,-,-,-,0.294µM
Cc1cc(NCCOCCO)n2c(nc3ccccc32)c1C#N,1.9µM,-,-,-,?
C/C(=N/NC(=S)Nc1cccc(C)c1)c1cccc([N+](=O)[O-])c1,-,.,-,-,11.7µM
CCCOC(=O)c1ccc(Oc2cn[nH]c2-c2ccc(OC)cc2O)cc1,?,-,-,-,10µM
COc1ccc(NC(=O)NS(=O)(=O)c2ccc(C)cc2)cc1OC,.,.,-,.,.
C=C1C[C@H]2[C@@H]3C=C(C)C4=CC(=O)CC[C@]4(C)[C@H]3CC[C@]2(C)[C@@]1(OC(C)=O)C(C)=O,?,?,-,.,9.3µM
NCCCn1c(C(=O)c2ccc(Cl)cc2)c2ccc(C(F)(F)F)cc2[n+]1[O-],?,-,-,.,9.28µM
COc1ccc(NC(=O)C(Cc2ccccc2)NS(=O)(=O)c2ccc(Br)s2)cc1OC (stereo unspecified),.,-,.,.,.
O=C(COc1ccc(S(=O)(=O)NC2CCCCC2)cc1Cl)NCC1CCCO1 (stereo unspecified),.,-,-,-,?
CC(C)(C)c1ccccc1NC(=O)Nc1nc(C(N)Cc2ccc(F)cc2)cs1 (stereo unspecified),.,.,-,.,.
O=C1C=C(Nc2ccc(O)cc2)C(=O)c2ccccc21,-,?,?,-,-
Cc1cccc(NC(=O)CSc2nc(=O)n(Cc3ccco3)c3c2CCC3)c1C,.,-,.,.,.
C#C[C@@]1(O)CC[C@@H]2[C@@H]3CCC4=C(CCC(=O)C4)[C@H]3CC[C@]21C,-,.,.,.,-
CC(C)[C@H]1CN=C2N(CCNC(=O)CCC3CCCCC3)[C@H](Cc3ccc(O)cc3)CN21,?,7.9µM,-,-,9.3µM
CC(C)CNC(=O)C(=O)Nc1cc2c3c(c1)C(C)C(=O)N3CCC2 (stereo unspecified),15µM,-,-,-,-
C#CCNC(=O)C1=C[C@H](c2ccc(C#C)cc2)C[C@H](OCc2ccc(CO)cc2)O1,.,.,-,.,.
N=c1c(S(=O)(=O)c2ccccc2)cc2c(=O)n3ccccc3nc2n1CCCN1CCOCC1,-,16µM,-,-,?
CCCCn1c(N)c(N(CCOC)C(=O)c2ccc(-c3ccccc3)cc2)c(=O)[nH]c1=O,-,-,-,.,?
COC(=O)c1ccc(OC(=O)c2cccnc2)cc1,?,-,-,-,-
c1cc2c(cc1-c1[nH]ncc1CN1C[C@H]3CC[C@H]1C3)OCO2,?,-,-,-,-
CCC1CCCCN1CCCNC(=O)CCCOc1cc(=O)n(C)c2ccccc12 (stereo unspecified),6.6µM,-,-,.,-
Cc1cc(=O)[nH]c(NN)n1,9.3µM,-,-,-,?
CC(C)(Cc1c[nH]c2ccccc12)NCC(O)COc1ccccc1C#N (stereo unspecified),7.6µM,.,.,.,17µM
CCOc1ccc(-c2c(C(=O)N/N=C/c3cccs3)nnn2-c2nonc2N)cc1,-,-,-,-,-
Cc1ccc(OCCNC(=O)CNC(=O)c2ccc3c(c2)OCO3)cc1,-,-,-,.,-
